Glyco luc inh – N-linked glycosylation inhibition | reporter increase, % at 12.5 µM | AID 588692 | 0.23% of 360,000 active | D54 ERlucT glycosylation luciferase reporter, 24 h; percent of 100 nM tunicamycin response;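 active means mean luciferase reporter signal, scaled so untreated is 0 and the glycosylation-blocking control 100, at or above a set limit in every replicate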;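 further: luciferase carries N-glycosylation sites so blocking glycosylation raises the light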
HIV Env fusion – HIV envelope-mediated fusion inhibition; HeLa-JRFL Env/CEM21 cell fusion, luciferase; inhibition, % at 12.3 µM; 1.1% of 360,000 active;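 active means mean replicate inhibition score of at least 50 and every replicate individually at or above 50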
Shn3 3UTR inh – inhibitors of Schnurri-3 3'UTR reporter in osteoblasts; Clone20 osteoblast Shn3 3'UTR firefly luciferase, 24 h; inhibition, % at 12.5 µM; 0.52% of 360,000 active;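 active means mean inhibition of at least 75% with every replicate also reaching 75%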
LMP1 NFkB inh – reduces LMP1-driven NF-kappaB luciferase signal | LMP1-induced NF-kappaB luciferase reporter cells, luminescence | inhibition, % at 12.5 µM | 0.69% of 350,000 active | AID 504558; in the data active means inhibition above about 41%
NSD2 inh – inhibitors of human histone methyltransferase NSD2; NSD2 peptide methylation, AlphaScreen, 120 min; inhibition, % at 12.5 µM; O96028; 0.54% of 310,000 active; in the data active means inhibition above about 50%
PAX8 inh HTS – PAX8 transcriptional activity inhibition; RMG-I TPO-luciferase reporter, SteadyGlo, 24 h; inhibition, % at 12.6 µM; 1.2% of 360,000 active; AID 652154;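 active means mean replicate inhibition at least 60% with every replicate also reaching 60%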;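 further: luciferase light reporting Pax8 driven TPO promoter activity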
A number is an active result; 0 = inactive; ? = inconclusive; - = no result given; [ ] = another dose, or the depositor's remark. In the library only some 2.8% were active in any assay of this set; here they are far more common.

SMILES | Glyco luc inh | HIV Env fusion | Shn3 3UTR inh | LMP1 NFkB inh | NSD2 inh | PAX8 inh HTS
CN(C[C@H]1N[C@@H](CO)[C@@H]1c1ccc(-c2cccnc2)cc1)C(=O)c1ccccc1 | - | - | - | - | - | 98
O=C([C@H]1N[C@H]2c3ccc(-c4ccc(F)cc4)c(=O)n3C[C@H]2[C@@H]1CO)N1CCOCC1 | - | - | - | - | - | 0
Cc1sc2ncnc(Sc3nnnn3-c3ccc(Cl)cc3)c2c1C | 0 | 50 | 0 | 0 | 0 | 75
Cc1noc(C)c1S(=O)(=O)N(C)C[C@@H]1Oc2ccc(NC(=O)NC3CCCCC3)cc2CC(=O)N([C@@H](C)CO)C[C@@H]1C | - | 62[16.7 µM] | - | - | - | 0
COC(=O)[C@@]1(CCC(=O)OC(C)(C)C)N=C(c2ccc(OCCCO)cc2)O[C@H]1c1ccccc1CN=[N+]=[N-] | - | 0 | - | - | - | -
Oc1cc(-c2cccnc2)cc2cccnc12 | 0 | 0 | 89 | 0 | - | 0
COC(=O)c1nn(-c2ccccc2)c(=O)cc1Oc1ccc(Cl)cc1 | 0 | 122 | 0 | 0 | 0 | 0
COc1ccccc1NC(=O)Nc1ccc2c(c1)C(=O)N(C)C[C@H](OC)[C@H](C)CN[C@@H](C)CO2 | - | 0 | - | - | - | 0
CCCN(C)C[C@H]1OCCCC[C@@H](C)Oc2ccc(NC(=O)NC(C)C)cc2C(=O)N([C@@H](C)CO)C[C@H]1C | - | 0 | - | - | - | 0
O=C1c2cccc3c([N+](=O)[O-])ccc(c23)C(=O)N1c1ccccn1 | 0 | 0 | 0 | 55 | 0 | 0
CC(C)NC(=O)Nc1ccc2c(c1)C(=O)N([C@H](C)CO)C[C@@H](C)[C@H](CN(C)S(=O)(=O)c1ccc(Cl)cc1)OCCCC[C@H](C)O2 | - | 0 | - | - | - | 0
C[C@@H]1CN([C@H](C)CO)C(=O)c2cccc(NS(=O)(=O)c3ccc(F)cc3)c2O[C@H]1CN(C)C | - | - | - | - | - | 0
COCCCNC(=S)Nc1cc2oc3ccccc3c2cc1OC | 0 | 68 | 0 | 0 | 0 | 0
COc1ccc(S(=O)(=O)Nc2ccc3c(c2)C(=O)N([C@@H](C)CO)C[C@@H](C)[C@H](CN(C)S(=O)(=O)c2ccc(C)cc2)OCCCC[C@H](C)O3)cc1 | - | 0 | - | - | - | 0
CO[C@@H]1CN(C)C(=O)c2cc(NS(=O)(=O)CC(F)(F)F)ccc2OC[C@H](C)N(Cc2cccnc2)C[C@H]1C | - | - | - | - | - | 0
C[C@H](O)C#Cc1ccc([C@@H]2[C@@H](CO)N3CCCCN(C(=O)c4ccc5c(c4)OCO5)C[C@@H]23)cc1 | - | - | - | - | - | 0
CN(C)c1ccc(C=c2c3cc([N+](=O)[O-])ccc3n3c2cc(-c2ccccc2)[n+]3C)cc1 | 0 | 0 | 86 | 0 | 0 | 114
Oc1cc(NCCN2CCOCC2)cc2cccnc12 | 0 | 0 | 0 | 0 | - | ?
CCn1c2ccccc2c2cc(NC(=O)c3cc(OC)cc(OC)c3)ccc21 | 0 | 0 | 0 | 0 | 0 | 96
CCOc1ccccc1N(C(=O)c1snc(C(N)=O)c1N)C(CC)C(=O)NC1CCCC1 (stereo not drawn) | 0 | 0 | 0 | 0 | 0 | 0
CCn1c2ccccc2c2cc(NC(=O)c3cc(OC)c(OC)c(OC)c3)ccc21 | 27 | - | 0 | 0 | 0 | -
O=C(Nc1cccc(C(=O)O)c1)Nc1ccc2c(c1)OCO2 | 0 | 83.2 | 0 | 73.3 | 0 | 103.3
CCC(=O)N1[C@@H]2CN(C(=O)Nc3cccc(Cl)c3)c3ccccc3[C@@H]2[C@@H]1CO | - | - | - | - | - | 0
Cc1ccc(C)c(Cn2c(O)c(N=NC(=S)Nc3ccccc3F)c3ccccc32)c1 | 0 | 0 | 0 | 45 | 0 | 0
O=C(Nc1ccc(N2CCN(C(=O)c3cccs3)CC2)cc1)c1ccc([N+](=O)[O-])o1 | 0 | 0 | 0 | 0 | 0 | 98
SMILES | Glyco luc inh | HIV Env fusion | Shn3 3UTR inh | LMP1 NFkB inh | NSD2 inh | PAX8 inh HTS
CN1[C@H](C(=O)N2CCc3ccccc3C2)[C@@H](CO)[C@@H]2Cn3c(ccc(-c4ccccc4)c3=O)[C@@H]21 | - | 0 | - | - | - | 68
O=C(Cc1cccnc1)N1CC(=O)N2[C@@H](CO)[C@@H](c3ccc(C#CC4CC4)cc3)[C@@H]2C1 | - | - | - | - | - | 0
Clc1ccc(C(c2nnnn2CCc2ccccc2)N2CCSCC2)cc1 (stereo not drawn) | 0 | 100.3 | 0 | 0 | 0 | 0
Cc1cc(C(=O)CSc2nnc(-c3cccs3)o2)c(C)n1-c1ccccc1 | 0 | 0 | 0 | 58 | 0 | 0
CCCCN1CCN(C(=O)CSc2nc3cccnc3n2C)CC1 | - | - | - | - | 0 | -
C[C@H]1CCCCO[C@H](CN(C)Cc2ccc(Cl)c(Cl)c2)[C@@H](C)CN([C@@H](C)CO)C(=O)c2cc(N(C)C)ccc2O1 | - | 0 | - | - | - | 0

Screens: PubChem BioAssay, Broad Institute
